# Measurements: PubChem BioAssay AID2566 (National Center for Advancing Translational Sciences (NCATS), 2010)
# Records with an inconclusive call do not appear. Calls of active or inactive are those of the source.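 The calls were made as follows: active = compound that pushes labeled neuropeptide S off its receptor in a binding test; inconclusive = all other tested compounds; inactive = none, nothing was called inactive.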
# Target: Neuropeptide S receptor (Homo sapiens) (UniProt Q6W5P4)
# Experiment: Confirmation Concentration-Response Assay for Antagonists of the Neuropeptide S Receptor: Radioligand Displacement, SAR for Probe
# Conditions: CHO-hNPSR, [125I]Y10-NPS displacement, 1.5 h
# Text: NIH Chemical Genomics Center [NCGC] NIH Molecular Libraries Probe Production centers Network [MLPCN] MLPCN Grant: X01-DA026210-01 Assay Submitter (PI): Heilig, Markus Alexander NCGC Assay Overview: Neuropeptide S receptor (NPSR), previously known as GPR154, is a recently de-orphanized G protein coupled receptor. Its endogenous ligand is the 20 amino acids peptide Neuropeptide S (NPS). […] NPS and its receptor are found in various tissues. Specifically they are highly expressed in brain areas that have been implicated in modulation of arousal, stress and anxiety. Central administration of NPS in mice produces an unusual profile of activity by inducing wakefulness and arousal, while at the same time suppressing anxiety. Therefore, NPSR may represent a novel drug target for the treatment of sleep and anxiety disorders. As one method of confirming the specific activity of compounds active in the primary screen (AID 1461), we developed an assay to measure the displacement of radio-labeled native ligand, NPS, from its receptor in vitro.
# The assay was carried out as described (Xu et al. (2004) Neuron, 43: 487-497) with minor modification. Y10-NPS labeled with 125I was bought from NEN Perkin Elmer (Boston, MA). […] Nonspecific binding was determined in the presence of 1 uM unlabeled human NPS. […] Bound radioactivity was counted in a liquid scintillation counter.
# Neuropeptide S receptor (Homo sapiens), sequence (Q6W5P4 whole entry, looked up): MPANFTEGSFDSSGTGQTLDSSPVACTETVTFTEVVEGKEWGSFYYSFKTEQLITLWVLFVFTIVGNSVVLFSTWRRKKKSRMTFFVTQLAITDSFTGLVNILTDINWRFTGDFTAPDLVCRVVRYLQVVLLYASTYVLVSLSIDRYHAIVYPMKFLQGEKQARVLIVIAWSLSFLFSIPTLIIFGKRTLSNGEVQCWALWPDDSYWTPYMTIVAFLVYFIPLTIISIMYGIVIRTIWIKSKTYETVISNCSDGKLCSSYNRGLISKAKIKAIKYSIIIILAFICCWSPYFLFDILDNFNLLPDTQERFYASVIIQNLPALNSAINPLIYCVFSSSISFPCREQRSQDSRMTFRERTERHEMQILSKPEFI
row,Compound,Potency
1,Cc1c(P(=S)(c2ccccc2)c2ccccc2)[n+]2ccccc2n1C/C=C/c1ccccc1,1 nM (active)
2,Cc1c(P(=S)(c2ccccc2)c2ccccc2)[n+]2ccccc2n1C,84.3 nM (active)
